DT40 TDP1 no CPT – qHTS for Inhibitors of human tyrosyl-DNA phosphodiesterase 1 (TDP1): qHTS in cells in absence of CPT. DT40 Tdp1-/- hTDP1 cells, no CPT, ATP luminescence, 48 h. Potency, µM (top dose mostly 46.2 µM), hits mostly inhibitors. actives 15% (n = 420,000); also: nearly all actives have a fitted effect of over 55% in size
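Camptothecin absent (DMSO only). Human TDP1-complemented DT40 knockout cells, 400 cells/well, 37 °C for minimum 48 hr; ATP measured via CellTiter-Glo, 30 min dark incubation, luminescence.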
Chronic BCR inh – qHTS Assay to Find Inhibitors of Chronic Active B-Cell Receptor Signaling; ABC-DLBCL IkBa-CBG/CBR reporter, luminescence ratio, 4 h; actives 0.05% (n = 340,000); AID 493014, 2011; Potency, µM (top dose mostly 46.1 µM), hits mostly inhibitors; active = well fitted inhibition curve with a large enough effect in the signal ratio, with a control signal flat, not every such curve was filed as active; inconclusive = small, poorly fitted or top-dose-only effect, or effect the other way, or a change in a side signal; the % refers to the signal ratio
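Compounds up to 46 uM were incubated four hours with TMD8 cells whose green CBG68 luciferase is fused to IkappaBalpha; red CBR luminescence normalised the signal, and concentration-effect curves were fitted to fusion, red and ratio data.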
SW480 rereplic – A quantitative high throughput screen for small molecules that induce DNA re-replication in SW480 colon adenocarcinoma cells; SW480 DNA re-replication, Hoechst DNA content imaging, 48 h; Potency, µM (series often up to 46.1 µM), most hits filed as activators; actives 1.8% (n = 340,000); also: nearly all actives have a fitted effect of over 55% in size
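Cells (250 per well) received 23 nL compound or DMSO by pin tool and were kept 48 hr at 37 C, 5% CO2. Nuclei were then stained with Hoechst for 40 min and scanned for DNA content.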
MCF10A rerep – A quantitative high throughput screen for small molecules that induce DNA re-replication in MCF 10a normal breast cells; MCF 10A DNA re-replication, Hoechst nuclear intensity, 48 h; Potency, µM (top dose mostly 46.1 µM), hits mostly activators; actives 2.9% (n = 350,000); AID 624296, 2012; also: nearly all actives have a fitted effect of over 50% in size
TDP1 cell CPT – qHTS for Inhibitors of human tyrosyl-DNA phosphodiesterase 1 (TDP1): qHTS in cells in presence of CPT; chicken DT40 Tdp1-/-;hTDP1 cells + 20 nM CPT, ATP luminescence, 48 h; AID 686979, 2013; Potency, µM (top dose mostly 46.2 µM), hits mostly inhibitors; actives 12% (n = 420,000); also: nearly all actives have a fitted effect of over 55% in size
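Cell growth measured by CellTiter-Glo luminescence after a minimum 48 h, 37 C compound exposure with 20 nM CPT in Tdp1-knockout DT40 cells stably expressing hTDP1, seeded 400/well; qHTS titration format.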
IL-1B inflam inh – qHTS for Inhibitors of Inflammasome Signaling: IL-1-beta AlphaLISA Primary Screen; THP-1 LPS/ATP IL-1B secretion, AlphaLISA, 16 h; stronger effect = lower value; activity change, % at 57.5 µM; actives 4.7% (n = 360,000); AID 743279, 2014; in the data active = activity change below about -50%; inconclusive = mostly about -30% to -49%
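THP-1 cells pretreated 1 hr with compounds (up to 57.5 uM final), then stimulated with LPS (250 ng/mL final) plus ATP (1.25 mM final); secreted IL-1B measured by AlphaLISA after 16 hr, decreased signal indicating inhibition.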
Large screens that a line does not name were inactive. This is a sample that favours compounds with a hit; in the whole collection about 19% have one here. Unless noted, calls follow the shape of the dose curve; as a rule, active = well fitted curve in the direction sought with a large enough effect; inconclusive = small, poorly fitted or top-dose-only effect, or another doubt; inactive = no such curve, though single readings can be large; an effect the other way counts as inactive or inconclusive.

O=C(NC1CC(=O)N(c2ccc(F)cc2)C1)c1ccco1 (centres undefined)	none (no result: SW480 rereplic, MCF10A rerep, IL-1B inflam inh)
COc1cccc(NC(=O)Nc2ccc3nc(N4CCN(C)CC4)cc(C)c3c2)c1	DT40 TDP1 no CPT 15µM, TDP1 cell CPT inconclusive (no result: SW480 rereplic, MCF10A rerep, IL-1B inflam inh)
O=C(/C=C/c1ccc(OCCCF)cc1)Nc1ccnc(-c2cccnc2)n1	DT40 TDP1 no CPT inconclusive, SW480 rereplic inconclusive, TDP1 cell CPT inconclusive
O=C(CCN1CCOCC1)NC1CCCN(Cc2ccccc2F)C1 (centres undefined)	none
CCCCCCSc1ccc([C@H]2N[C@@](C)(C(=O)OC)[C@H]3C(=O)N(CC)C(=O)[C@@H]23)cc1	DT40 TDP1 no CPT 18µM, TDP1 cell CPT 23µM
COc1ccc(C2(C)CC(C)(C)Nc3ccccc32)cc1 (centres undefined)	DT40 TDP1 no CPT inconclusive
CN1CCN(CCCNC(=O)c2ccc(/C=C3\Sc4ccccc4N(Cc4ccccc4F)C3=O)cc2)CC1	DT40 TDP1 no CPT inconclusive, Chronic BCR inh inconclusive, SW480 rereplic 21µM, MCF10A rerep 16µM, TDP1 cell CPT inconclusive
O=C(/C=C/c1ccc(OCCCF)cc1)Nc1ccnc(-c2ccncc2)n1	DT40 TDP1 no CPT 23µM, MCF10A rerep inconclusive, TDP1 cell CPT inconclusive
CCCNC(=O)c1ccccc1NC(=O)c1ccccc1N(C)S(=O)(=O)c1ccc(C)cc1	DT40 TDP1 no CPT 18µM, SW480 rereplic inconclusive, MCF10A rerep inconclusive, TDP1 cell CPT inconclusive
O=C(CNc1cccc(S(=O)(=O)N2CCOCC2)c1)N1CCc2ccccc21	SW480 rereplic inconclusive
COc1ccc(-c2nc(CCNS(=O)(=O)c3ccc4c(c3)OCCO4)cs2)cc1	DT40 TDP1 no CPT 16µM, TDP1 cell CPT 18µM
CCCCn1c(N)c(N(CCOC)C(=O)CSc2nnc(-c3ccc(F)cc3)n2N)c(=O)[nH]c1=O	none
Cc1cc(=O)[nH]c(SCC(=O)N2C(C)CCCC2C)n1 (centres undefined)	none
COc1ccc(C(=O)Nc2ccccc2-c2ccccc2)cc1Cl	DT40 TDP1 no CPT inconclusive, TDP1 cell CPT inconclusive, IL-1B inflam inh inconclusive
CCN1C(=O)[C@H]2[C@@H](c3ccc(-c4cc(C(C)=O)cs4)cc3)N3CCC[C@@]3(C(=O)OC)[C@H]2C1=O	DT40 TDP1 no CPT 23µM, TDP1 cell CPT inconclusive
COc1ccc(CN2CCNC(=O)C2CC(=O)N(C)Cc2nonc2C)c(F)c1 (centres undefined)	none
COc1ccc(S(=O)(=O)Nc2cccc3c2O[C@H](CN(C)S(=O)(=O)c2ccccc2)[C@@H](C)CN([C@H](C)CO)C3=O)cc1	SW480 rereplic 0.82µM
COc1ccc(C(=O)Nc2ccc3nc4n(c(=O)c3c2)CCCCC4)cc1OC	none (no result: Chronic BCR inh, SW480 rereplic, MCF10A rerep)
CC1(C)CC(=O)c2c(O)c(-c3ccccc3)c(=O)n(-c3ccccc3)c2C1	none
Cc1ccc(C2(SCC(N)C(=O)O)c3ccccc3-c3ccccc32)cc1 (centres undefined)	none (no result: Chronic BCR inh)
Cc1cc(C(=O)CN2CCC(C)CC2)c(C)n1-c1ccccc1F	DT40 TDP1 no CPT 16µM, MCF10A rerep inconclusive, TDP1 cell CPT inconclusive
Cc1c(C(=O)N2CCCCCC2(C)C(=O)NCC(C)C)oc2ccccc12 (centres undefined)	DT40 TDP1 no CPT 18.4µM, TDP1 cell CPT inconclusive (no result: Chronic BCR inh, SW480 rereplic, MCF10A rerep)
Cc1cc(C(=O)COc2ccc(F)cc2Br)c(C)n1C1CC1	DT40 TDP1 no CPT 10µM, Chronic BCR inh inconclusive, TDP1 cell CPT 15µM, IL-1B inflam inh inconclusive
CCOc1nc2c(c(-c3cccs3)c1C#N)Cc1ccccc1-2	MCF10A rerep inconclusive (no result: IL-1B inflam inh)
C=C(C)CNC(=O)C1CCC(=O)N(CCCc2ccccc2)C1 (centres undefined)	none (no result: Chronic BCR inh)
COc1cc2c(cc1OC)CN(CCC(=O)c1ccc(Br)cc1)CC2	DT40 TDP1 no CPT 1.6µM, Chronic BCR inh inconclusive, TDP1 cell CPT 3.7µM
C/C(=N\NC(=O)c1ccccc1)c1nc2ccccc2n1C	Chronic BCR inh inconclusive, SW480 rereplic 13µM
CNC(=S)/N=C(/Nc1ccccc1)c1ccccc1	IL-1B inflam inh -69
CCCCOc1ccc(C2=NC(c3ccccc3)=Nc3ccc(OC)cc3N2)cc1	DT40 TDP1 no CPT 23.1µM, TDP1 cell CPT 16.4µM (no result: Chronic BCR inh, SW480 rereplic, MCF10A rerep, IL-1B inflam inh)
COCCNC(=O)c1ccc2c(Cl)c3c(nc2c1)CCC3	Chronic BCR inh inconclusive
COc1ccc(-c2oc3ccccc3c2C#Cc2cncn2C)cc1	DT40 TDP1 no CPT 18.4µM, SW480 rereplic inconclusive, MCF10A rerep 18.4µM, TDP1 cell CPT 16.4µM, IL-1B inflam inh inconclusive
Cc1cc(C)cc(OCC(O)CN2CCC(CN3C(=O)c4cccc5cccc(c45)C3=O)CC2)c1 (centres undefined)	DT40 TDP1 no CPT inconclusive, Chronic BCR inh inconclusive, MCF10A rerep inconclusive, TDP1 cell CPT 15µM, IL-1B inflam inh -81
CC(C)(C)NC[C@H](O)CSc1nc(-c2ccc(C(N)=O)s2)cs1	none (no result: DT40 TDP1 no CPT, Chronic BCR inh, TDP1 cell CPT, IL-1B inflam inh)
CCOc1ccc(NC(=S)N(CCOC)C2CCN(C(C)C)CC2)cc1	none
O=C(O)CSC1CC(=O)N(c2ccc(Cl)cc2)C1=O (centres undefined)	none
